Measured values from PubChem BioAssay (NCI).
This is part of a sample that, as a whole, favours compounds with a hit. Of some 79,000 tested, about 15% had one in any assay. Calls of active or inactive are those of the source. No stated cut-off is given here; in the data, active means growth inhibition above about 70%; inactive means the rest.

How the values were obtained:
[1] = NCI Yeast Anticancer Drug Screen. Data for the rad52 strain (AID 147);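 further: 0% = growth of vehicle-treated control cultures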; conditions: S. cerevisiae rad52 mutant growth inhibition, hits give high values
In short: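 Compounds are applied to a genetically defined yeast strain lacking normal DNA damage repair, and inhibition of growth is expressed relative to cultures given vehicle only.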

[2] = NCI Yeast Anticancer Drug Screen. Data for the wt1 strain (AID 149);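 further: 0% = growth of vehicle-treated wt1 cultures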; conditions: S. cerevisiae wt1 strain (SPY 50644) growth inhibition, hits give high values
In short: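 Growth inhibition read against vehicle controls after compound exposure of the wt1 yeast strain.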

[3] = NCI Yeast Anticancer Drug Screen. Data for the rad50EPP+ strain (AID 151);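 further: 0% = growth of vehicle-treated control cultures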; conditions: S. cerevisiae rad50 mutant strain, hits give high values
In short: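 Compounds were applied to the rad50EPP+ yeast strain, which bears a defined DNA repair alteration, and growth inhibition was determined relative to vehicle-treated cultures.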

[4] = NCI Yeast Anticancer Drug Screen. Data for the mgt1 strain (AID 153); conditions: S. cerevisiae mgt1 mutant growth inhibition, hits give high values
In short: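 Strain: mgt1 yeast, one of a set carrying defined DNA damage repair or cell cycle control alterations. Compound-treated growth compared with vehicle.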

[5] = NCI Yeast Anticancer Drug Screen. Data for the rad50 strain (AID 155);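 further: 0% = growth of vehicle-only cultures of the same strain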; conditions: S. cerevisiae rad50 strain growth inhibition, hits give high values
In short: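 Readout: growth inhibition relative to vehicle-treated cultures. Compound exposure was carried out in a genetically defined yeast strain deficient in DNA damage repair.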

[6] = NCI Yeast Anticancer Drug Screen. Data for the mec2-1 strain (AID 157); conditions: S. cerevisiae mec2-1 strain, hits give high values
In short: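 Strain: mec2-1 (DNA repair/cell cycle alteration). Compound exposure, then growth measured; inhibition expressed relative to vehicle.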

[7] = NCI Yeast Anticancer Drug Screen. Data for the rad14 strain (AID 159);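 further: 0% = growth of vehicle-treated control cultures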; conditions: S. cerevisiae rad14 strain growth inhibition, hits give high values
In short: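 Growth inhibition vs vehicle controls; genetically altered yeast strain (DNA damage repair defect) treated with test compounds.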

[8] = NCI Yeast Anticancer Drug Screen. Data for the sgs1 mgt1 strain (AID 161);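 further: 0% = growth of cultures given vehicle only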; conditions: S. cerevisiae sgs1 mgt1 strain, hits give high values
In short: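 Inhibition of yeast growth, normalised to vehicle-treated controls, is reported for a strain bearing genetic alterations in DNA damage repair.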

[9] = NCI Yeast Anticancer Drug Screen. Data for the CLN2oe strain (AID 163);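 further: 0% = growth of vehicle-only control cultures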; conditions: S. cerevisiae CLN2oe strain, hits give high values
In short: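 Growth of a genetically modified yeast strain is measured after compound exposure and compared with cultures given vehicle alone.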

[10] = NCI Yeast Anticancer Drug Screen. Data for the cln2 rad14 strain (AID 165);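 further: 0% = growth equal to vehicle treated cultures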; conditions: S. cerevisiae cln2 rad14 strain, hits give high values
In short: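 Compounds are applied to the cln2 rad14 yeast strain, and growth is then compared with that of vehicle-treated cultures to give inhibition.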

[11] = NCI Yeast Anticancer Drug Screen. Data for the bub3 strain (AID 167); conditions: S. cerevisiae bub3 mutant strain, hits give high values
In short: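 Readout: yeast growth inhibition, expressed relative to vehicle-only wells. The test organism is a mutant strain from a panel with lesions in DNA repair or checkpoint genes.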

[12] = NCI Yeast Anticancer Drug Screen. Data for the wt2 strain (AID 169);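 further: 0% = growth of vehicle-treated yeast cultures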; conditions: S. cerevisiae wt2 strain growth inhibition, hits give high values
In short: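 This strain belongs to a panel of yeast strains with defined genetic alterations in DNA damage repair or cell cycle control. Compounds are applied, and growth inhibition is measured against vehicle-treated cultures.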

[13] = NCI Yeast Anticancer Drug Screen. Data for the mlh1 strain (AID 171);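 further: 0% = growth of vehicle-treated control cultures of the same strain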; conditions: S. cerevisiae mlh1 strain growth inhibition, hits give high values
In short: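 Growth of the mutant yeast strain after compound exposure, expressed as inhibition relative to vehicle-only controls.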

[14] = NCI Yeast Anticancer Drug Screen. Data for the sgs1 strain (AID 173);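 further: 0% = growth of vehicle-only control cultures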; conditions: S. cerevisiae sgs1 mutant, hits give high values
In short: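 Growth of a yeast strain bearing a defined genetic alteration is measured after compound treatment. Inhibition is expressed relative to vehicle-only controls.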

[15] = NCI Yeast Anticancer Drug Screen. Data for the mlh1 rad18 strain (AID 175); conditions: S. cerevisiae mlh1 rad18 strain growth inhibition, hits give high values
In short: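 Read-out is yeast growth inhibition, calculated against vehicle-only controls. The compound was applied to a strain engineered with DNA damage repair alterations.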

[16] = NCI Yeast Anticancer Drug Screen. Data for the rad18 strain (AID 177); conditions: S. cerevisiae rad18 mutant growth inhibition, hits give high values
In short: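 Growth of the mutant yeast strain after compound exposure, normalised to vehicle-only cultures.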

[17] = at 5.0 µM (retest, dose inferred, filed as 0.5)
[18] = at 50.0 µM (retest, dose inferred, filed as 5.0)

Measured: growth inhibition

CCN(CC)C(=S)SC(=S)N(CC)CC
inactive: [1]; at 1.2 µM -33% | [1]; at 3.7 µM -17% | [1]; at 11.0 µM 27% | [2]; at 1.2 µM -25% | [2]; at 3.7 µM -16% | [2]; at 11.0 µM 28% | [3]; at 1.2 µM -1% | [3]; at 3.7 µM 7% | [3]; at 11.0 µM 37% | [4]; at 1.2 µM -42% | [4]; at 3.7 µM -43% | [4]; at 11.0 µM 16% | [5]; at 1.2 µM -15% | [5]; at 3.7 µM 15% | [5]; [17] 10% | [5]; at 11.0 µM 29% | [5]; [18] 46% | [6]; at 1.2 µM -34% | [6]; at 3.7 µM -10% | [6]; [17] 6% | [6]; at 11.0 µM 32% | [6]; [18] 48% | [7]; at 1.2 µM -31% | [7]; at 3.7 µM -4% | [7]; at 11.0 µM 34% | [8]; [17] -9% | [9]; at 1.2 µM 0% | [9]; at 3.7 µM -8% | [9]; at 11.0 µM 18% | [9]; at 33.0 µM 63% | [10]; [17] -15% | [10]; [18] 18% | [10]; at 50.0 µM 40.2% | [11]; at 1.2 µM -25% | [11]; at 3.7 µM -21% | [11]; [17] 0% | [11]; at 11.0 µM -22% | [11]; at 33.0 µM 27% | [11]; [18] 58% | [12]; at 1.2 µM -21% | [12]; at 3.7 µM 32% | [12]; at 11.0 µM 60% | [13]; at 1.2 µM -38% | [13]; at 3.7 µM -48% | [13]; at 11.0 µM -6% | [14]; at 1.2 µM -43% | [14]; at 3.7 µM -18% | [14]; at 11.0 µM 44% | [15]; [17] 14% | [16]; at 1.2 µM -26% | [16]; at 3.7 µM 6% | [16]; at 11.0 µM 53%
active: [1]; at 33.0 µM 96% | [1]; at 100.0 µM 98% | [2]; at 33.0 µM 92% | [2]; at 100.0 µM 99% | [3]; at 33.0 µM 91% | [3]; at 100.0 µM 99% | [4]; at 33.0 µM 95% | [4]; at 100.0 µM 98% | [5]; at 33.0 µM 79% | [5]; at 50.0 µM 90% | [5]; at 100.0 µM 97% | [6]; at 33.0 µM 97% | [6]; at 50.0 µM 93.7% | [6]; at 100.0 µM 97% | [7]; at 33.0 µM 99% | [7]; at 100.0 µM 98% | [8]; [18] 87% | [8]; at 50.0 µM 92.8% | [9]; at 100.0 µM 98% | [11]; at 50.0 µM 91.4% | [11]; at 100.0 µM 97% | [12]; at 33.0 µM 98% | [12]; at 100.0 µM 99% | [13]; at 33.0 µM 88% | [13]; at 100.0 µM 98% | [14]; at 33.0 µM 90% | [14]; at 100.0 µM 98% | [15]; [18] 73% | [15]; at 50.0 µM 92% | [16]; at 33.0 µM 95% | [16]; at 100.0 µM 98%
